Screens deposited in PubChem by National Center for Advancing Translational Sciences (NCATS).
In the library only some 2.9% were active in any assay of this set; here they are far more common.
a7 integrin act: activates integrin-mediated alleviation for muscular dystrophy. alpha7betagal myoblasts, beta-gal FDG fluorescence, 48 h. Potency, µM (doses to about 38.3 µM), for inactives: at the highest dose activation, hits mostly activators. 0.064% of 350,000 active. AID 624291; active = well fitted activation curve with a large enough effect;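 also: potency is read from the fitted curve at half-maximal effect; 100% = response of the positive control SU9516; nearly all actives have a fitted effect of over 60% in size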
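alpha7betagal+/- myoblasts (passage 13, 250/well) treated 48 h at 37C with compounds at 1:260 dilution of DMSO stock. Lysed, then beta-galactosidase activity read as FDG fluorescence (ex 480/em 540) after 30 min, with pre-read for autofluorescence.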
D3 ag: D3 dopamine receptor (human) agonism. P35462. 0.58% of 410,000 active. max activation, %. D3R DiscoveRx beta-arrestin cells, luminescence, 90 min; in the data active = max activation above about 30%; also: 0% is about no effect
Target sequence (P35462 whole entry, looked up): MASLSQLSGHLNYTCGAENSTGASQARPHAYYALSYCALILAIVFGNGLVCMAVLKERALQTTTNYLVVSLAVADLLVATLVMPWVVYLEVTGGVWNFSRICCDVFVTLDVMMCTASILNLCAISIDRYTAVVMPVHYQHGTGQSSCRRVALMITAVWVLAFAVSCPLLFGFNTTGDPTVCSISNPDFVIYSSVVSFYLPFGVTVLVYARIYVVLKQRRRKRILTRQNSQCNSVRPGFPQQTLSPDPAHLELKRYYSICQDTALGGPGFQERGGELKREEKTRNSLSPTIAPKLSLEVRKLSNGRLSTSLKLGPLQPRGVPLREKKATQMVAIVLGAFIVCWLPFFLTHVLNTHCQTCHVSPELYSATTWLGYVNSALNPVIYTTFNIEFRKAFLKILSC
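Agonist-mode cell screen: cells plated at 1500/well and incubated overnight at 37 °C, then exposed to library compounds for 90 min at 37 °C. Detection reagent was added for 30–60 min at room temperature, and luminescence was read.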
DRD3 antagonist: D3 dopamine receptor (human) antagonism. P35462. D3R cells, DiscoveRx beta-arrestin luminescence, antagonist mode; active compounds read low. max response, negative = inhibition, %. 2.5% of 360,000 active. AID 652054; in the data active = max response below about -50%; also: % is scaled to controls: 0 for no effect and ±100 for the full control effect
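Cells expressing the human receptor were seeded at 1500 cells/well, incubated overnight at 37 degrees C in 5% CO2, then exposed to library compounds with dopamine controls for 90 minutes at 37 degrees C before luminescent detection.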
The depositor's hits bear a star; u = inconclusive; x = no result given; [ ] = remark or other dose.

SMILES	a7 integrin act	D3 ag	DRD3 antagonist
CC(C)C(=O)C1=Cc2cccc([N+](=O)[O-])c2OC1N1CCOCC1 (centres undefined)	-12%	-8	-54*
CCN1C/C(=C/c2ccc(OC)c(O)c2)C(=O)/C(=C/c2ccc(OC)c(O)c2)C1	-4%	2	u
COc1ccccc1-c1nnc(NC(=O)C(C)Sc2nncn2C)s1 (centres undefined)	-8%	0	-5
CCC(=O)Nc1nnc(-c2ccncc2)s1	-4%	-2	-18
CCOC(=O)CNC(=O)C1CCC(CNS(=O)(=O)c2cccc3nsnc23)CC1 (centres undefined)	9%	-13	-18
Cc1ccc(Sc2c(C)[nH]n(C(C)(C)C)c2=O)cc1	24%[7.66 µM]	-1	-13
CC(=O)NS(=O)(=O)c1ccc(NC(=O)c2cc(-c3ccc(C)c(C)c3)nc3ccccc23)cc1	6%	-5	u
CCN(CC)c1ccc2c(C)c(CO)c(=O)oc2c1	-5%	8	-17
Cc1cccc(-c2cc3c(N=O)c4ccccc4c-3n[nH]2)c1	-45%	1	-1
CCOc1cccc(-c2cc(C(=O)N/N=C/c3ccc(OC)c(CN4CCOCC4)c3)c3ccccc3n2)c1	27%	-21	-18
CCOC(=O)c1[nH]ncc1CN1CCCC(C(=O)c2ccc(OC)c(OC)c2)C1 (centres undefined)	-2%	0	-4
Nc1ncnc2c1ncn2[C@@H]1O[C@H](CNC(=O)[C@@H](N)Cc2ccccc2)[C@@H](O)[C@H]1O	8%	5	40
N/C(=N\c1nc(CSc2ccc(Cl)cc2)cc(=O)[nH]1)Nc1ccccc1C(F)(F)F	u	9	26
Cn1nnnc1SCC(=O)Nc1nc(-c2ccccc2)c(-c2ccccc2)o1	4%	-7	-53*
Cc1ccc(CNC(=O)CN2C(=O)COc3ccc(S(=O)(=O)N4CCC(C)CC4)cc32)o1	-14%	0	-5
CC(C)(C)OC(=O)N1CCC(NC(=O)c2[nH]cnc2C(=O)Nc2cccc(Cl)c2)CC1	2%	66*	0
COC(=O)CC1C(=O)NCCN1C(=O)CSc1nc2ccccc2o1 (centres undefined)	-3%	3	1
O=C1NC[C@H](CCCCN2CCN(Cc3ccccc3)C(=O)C2=O)N(CCC2CCCCC2)C1=O	x	33*	-27
Cc1ccc(C)c(N(C(=O)c2nsc(Cl)c2Cl)C(C(=O)NC2CCCC2)c2ccc(O)cc2)c1 (centres undefined)	9%	-15	-62*
COC(=O)c1ccccc1NC(=S)N(Cc1ccc2c(c1)OCO2)Cc1cc2ccc(C)cc2[nH]c1=O	2%	-6	13
CCN(CC)C(=O)C1CCCN(Cc2cccc(F)c2)C1 (centres undefined)	12%	-6	15
NC(=O)CC(NC(=O)Cc1ccc(Cl)cc1)c1ccc(NC2CC3CCC2C3)c([N+](=O)[O-])c1 (centres undefined)	-9%	-8	-63*
O=C(Nc1ccccc1C(=O)NC(Cc1c[nH]c2ccccc12)C(=O)O)c1ccco1 (centres undefined)	10%	4	-55*
CCCCOC(=O)Nc1cc(Cl)ccc1C	-20%	1	6
COc1cccc(CNC(=O)C(=O)NCC(c2ccco2)N2CCOCC2)c1 (centres undefined)	3%	3	10
SMILES	a7 integrin act	D3 ag	DRD3 antagonist
CCCCNC(=O)c1onc(CSc2ccccc2)c1C(=O)NCCCC	8%	42*	0
O=C(NCCc1ccccc1)C1COc2ccccc2O1 (centres undefined)	13%	-6	-3
CC(C)(C)c1ccc(OCC(O)CN2CCN(c3ccccn3)CC2)cc1 (centres undefined)	-42%	64*	0
CC(O)(c1cccc(F)c1)c1nc(-c2cccc(F)c2)cs1 (centres undefined)	x	-14	u
N#C/C(C(=O)N1CCOCC1)=C1/SC(Cc2ccccc2)C(=O)N1c1ccccc1 (centres undefined)	6%	-4	-51*
COc1ccc(-c2c(C)c3cc(OC(=O)N4CCOCC4)ccc3oc2=O)cc1	x	5	x
S=C(NN=C1CCCCCC1)Nc1ccc(Cl)cc1	18%	1	-13
CCN(CC)CCOc1ccc2c(c1)C(=NO)c1cc(OCCN(CC)CC)ccc1-2	-80%	-30	u
COc1cc(NC(=O)c2ccnnc2)cc(C(=O)Nc2cccc(C(F)(F)F)c2)c1	-4%	2	12
CCC(c1nnnn1C(C)(C)C)N1CCN(C/C=C/c2ccccc2)CC1 (centres undefined)	x	-8	-80*
CC(=O)Nc1ccccc1NC(=O)c1ccc2c(c1)OCO2	8%	-1	-18
COC(=O)c1[nH]c2ccccc2c1NC(=O)Oc1ccccc1	-24%	-2	-52*
CCOC(=O)CC1=Nc2ccccc2NC(=O)C1	9%	-2	29
Fc1ccc(C(c2ccc(F)cc2)N2CCN(C/C=C/c3ccccc3)CC2)cc1	x	-75	u
CN1CCN(CCCNC(=O)c2ccc(NC(=O)C3=CSCCO3)cc2)CC1	u	3	0
COC(=O)c1cccc(Nc2ncnc3ccc(C)cc23)c1	-3%	-3	12
